Measurements: PubChem BioAssay
A number with no mark means an inactive call. This is one part of the list. Calls of active or inactive are those of the source. Unless noted, no stated cut-off is given here; in the data, active means inhibition above about 23%; inactive means the rest.

Tests used:
[1] = suppression of KLF5 promoter-driven luciferase – DLD-1 cells, luminescence, confirmation (AID 1834;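 active means inhibition above a set limit taken from the earlier primary screen, cut at about 63% in these data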;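 further: 0% = DMSO wells and 100% = LY294002 at 200 µM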); conditions: DLD-1 KLF5 promoter firefly luciferase reporter, at 4 µM, stronger effect = higher value
[2] = IEC-6 intestinal cell killing – luminescence, triplicate, cytotoxicity control for KLF5 inhibitor project (AID 1905); conditions: IEC-6 rat intestinal cells, viability luminescence; at 4 µM; stronger effect = higher value;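 further: cells exposed to compounds for 48 hours before viability read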
[3] = target: Neuropeptide Y receptor type 2 (Homo sapiens) (UniProt P49146); experiment: human Y2 receptor positive modulation or activation – cell-based, confirmation (AID 1539; in the data active means activation above about 33%); conditions: cell-based NPY-Y2 potentiator/agonist assay; at 3.6 µM; stronger effect = higher value
[4] = target: Neuropeptide Y receptor type 1 (Homo sapiens) (UniProt P25929); experiment: human Y1 receptor positive modulation or activation – cell-based, fluorescence, counter-screen for NPY-Y2 potentiator project (AID 1651; in the data active means activation above about 45%;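 further: cells stimulated with submaximal NPY then isoproterenol with phosphodiesterase inhibitor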); conditions: Y1 HEK293-CNG cells, membrane potential fluorescence; at 3.6 µM; stronger effect = higher value
[5] = target: Neuropeptide Y receptor type 1 (Homo sapiens) (UniProt P25929); experiment: human Y1 receptor agonism, CNGC membrane potential – cell-based, fluorescence, selectivity assay for NPY-Y2 potentiator project (AID 1702;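 active means activation above the mean of DMSO-only control wells plus 3 SD, cut at about 18% in these data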;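 further: cells stimulated with 1 µM isoproterenol plus the PDE inhibitor Ro 20-1724; 0% = isoproterenol with DMSO and no NPY and 100% = 40 nM NPY; Y1 agonists lower the membrane potential dye signal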); conditions: HEK293 Y1-CNGC, at 3.6 µM, stronger effect = higher value
[6] = blockers of isoproterenol-driven CNG channel signal – cell-based, HEK293-CNG parental, membrane potential fluorescence, counter-screen for NPY-Y2 potentiator project (AID 1703;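 active means inhibition above the control-well mean plus 3 SD of those wells, cut at about 22% in these data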;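 further: 0% = DMSO with isoproterenol and 100% = DMSO without isoproterenol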); conditions: isoproterenol cAMP, at 3.6 µM, stronger effect = higher value
[7] = target: Neuropeptide Y receptor type 2 (Homo sapiens) (UniProt P49146); experiment: agonism at human Y2 receptor without NPY – cell-based, fluorescence, counter-screen for NPY-Y2 potentiator project (AID 1710;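 active means activation above the mean of solvent-only control wells plus 3 SD, cut at about 10% in these data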;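 further: cells stimulated by isoproterenol with no NPY added so direct agonism is tested; 0% = DMSO with isoproterenol alone and 100% = NPY at EC100 plus isoproterenol; agonism lowers probe fluorescence through less cAMP and CNG channel opening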); conditions: HEK293 Y2/CNGC cells, membrane potential fluorescence, agonist mode; at 3.6 µM; stronger effect = higher value
[8] = target: Sphingosine 1-phosphate receptor 4 (Homo sapiens) (UniProt O95977); experiment: blockers of human S1P4 signalling – cell-based, confirmation (AID 1524; in the data active means inhibition above about 30%); conditions: S1P4-expressing cell line, antagonist mode, reporter read-out; at 4.98 µM; stronger effect = higher value
[9] = target: Sphingosine 1-phosphate receptor 1 (Homo sapiens) (UniProt P21453); experiment: blockade of human S1P1 receptor – cell-based, counter-screen for S1P4 antagonist project (AID 1564; in the data active means inhibition above about 40%;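 further: receptor stimulated with S1P near its EC80; 0% = agonist stimulated wells and 100% = vehicle only wells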); conditions: cell-based S1P1 antagonist counterscreen, at 4.98 µM, stronger effect = higher value
[10] = target: Receptor-interacting serine/threonine-protein kinase 2 (Homo sapiens) (UniProt O43353); experiment: inhibitors of RIPK2 association with NOD2 – fluorescence, CHO cells, BLA complementation, triplicate, confirmation (AID 624370;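 active means mean inhibition across replicates above a set limit taken from the earlier primary screen, cut at about 21% in these data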;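 further: 0% = DMSO-only wells and the high end = clavulanate BLA-blocked wells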); conditions: CCF4 FRET, at 4.98 µM, stronger effect = higher value
[11] = BLA reporter readout interference – cell-based, CHO-K1 CMV-bla, CCF4 FRET, fluorescence, artefact control for NOD2-RIPK2 interaction inhibitor project, confirmation (AID 624371;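 active means mean inhibition above the low-control mean inhibition plus three low-control SD, cut at about 11% in these data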;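 further: 0% = DMSO only wells and 100% = clavulanate high control wells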); conditions: CCF4 FRET ratio, counterscreen, at 4.98 µM, stronger effect = higher value
[12] = target: Photoreceptor-specific nuclear receptor (Homo sapiens) (UniProt Q9Y5X4); experiment: retest of NR2E3-NCOR disrupting agonists – cell-based, luminescence, CHO-S two-hybrid, confirmation (AID 624378;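 active means average inhibition above a cutoff equal to the mean inhibition of all tested compounds plus one SD, cut at about 70% in these data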;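 further: 0% = DMSO in NR2E3 cells and 100% = DMSO in cells lacking NR2E3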); conditions: CHO-S mammalian two-hybrid NR2E3-NCOR, luciferase luminescence; at 3.98 µM; stronger effect = higher value
[13] = nonselective effects on VP16 transactivation – cell-based, luminescence, CHO-S, high throughput, counter-screen for NR2E3 agonist project, confirmation (AID 624379;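 active means mean inhibition above a cutoff equal to the average over all tested compounds plus one standard deviation, cut at about 70% in these data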;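 further: 0% = DMSO with VP16-transfected cells and 100% = DMSO with cells lacking VP16; higher means less reporter light so more repression of VP16 activity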); conditions: CHO-S GAL4-VP16 luciferase reporter, at 3.98 µM, stronger effect = higher value
[14] = test system: transactivating tegument protein VP16 (Human herpesvirus 1); experiment: compounds suppressing VP16-driven luciferase signal – cell-based, luminescence, single concentration, counter-screen for SRC2 inhibitor project (AID 652007; in the data active means inhibition above about 36%); conditions: cell-based VP16 transactivation luciferase reporter, at 8.9 µM, stronger effect = higher value
[15] = target: Nuclear receptor coactivator 2 (Homo sapiens) (UniProt Q15596); experiment: inhibition of GAL4-SRC2 driven luciferase expression – cell-based, luminescence, HEK293, triplicate, confirmation (AID 652008;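 active means mean inhibition above 46.5%, the solvent-only control mean plus 3 SD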;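 further: 0% = DMSO-treated cells and 100% = Gossypol at 36 µM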); conditions: HEK293 GAL4-SRC2 luciferase reporter, at 8.9 µM, stronger effect = higher value
[16] = VP16-driven transactivation reporter suppression – cell-based, luminescence, HEK293, counter-screen for COUP-TFII antagonist project (AID 687007; in the data active means inhibition above about 13%); conditions: HEK293 Gal4-VP16 luciferase reporter, at 8.5 µM, stronger effect = higher value
[17] = target: COUP transcription factor 2 (Homo sapiens) (UniProt P24468); experiment: retest of COUP-TFII reporter suppressors – cell-based, luciferase reporter, HEK293, triplicate, confirmation (AID 687008;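 active means mean inhibition over three repeats above a set limit taken from the earlier primary screen, cut at about 38% in these data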;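 further: 100% = cells given the luciferase reporter alone without the COUP-TF2 vector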); conditions: HEK293 NGFI-A luciferase reporter, luminescence; at 8.5 µM; stronger effect = higher value
[18] = test system: Fam108b (Abhd17b) serine hydrolase [Mus musculus]; experiment: inhibition of Fam108b (Abhd17b) hydrolase – biochemical, fluorescence polarization, triplicate, counter-screen for RBBP9 inhibitor project, confirmation (AID 1978;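 active means inhibition above a limit from the primary screen, the mean over all compounds plus 3 SD, cut at about 19% in these data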;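 further: 0% = median of active Fam108b wells and 100% = catalytically dead S170A mutant; inhibitors free the probe so polarization falls as inhibition rises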); conditions: recombinant Fam108b, FP-Rh probe fluorescence polarization; at 9.51 µM; stronger effect = higher value
[19] = target: Bcl-2-like protein 1 (Homo sapiens) (UniProt Q07817); experiment: Bcl-xL BH3-peptide displacement, hit confirmation – biochemical, fluorescence polarization, counter-screen for MCL1 inhibitor project (AID 2166;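 active means inhibition above a cutoff equal to the mean inhibition of all tested compounds plus 3 SD, cut at about 30% in these data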); conditions: GST-Bcl-xL / FITC-Bim BH3 peptide FP binding; at 10.9 µM; stronger effect = higher value
[20] = target: Induced myeloid leukemia cell differentiation protein Mcl-1 (Homo sapiens) (UniProt Q07820); experiment: MCL1-BIM peptide interaction disruptors – biochemical, fluorescence polarization, triplicate, confirmation (AID 2168;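 active means inhibition above the average of all tested compounds plus 3 SD, cut at about 40% in these data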;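 further: 0% = DMSO wells and 100% = unlabeled Bim-BH3 control peptide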); conditions: GST-MCL1 / FITC-Bim-BH3 fluorescence polarization; at 10.9 µM; stronger effect = higher value
[21] = target: Glutathione S-transferase omega-1 (Homo sapiens) (UniProt P78417); experiment: recombinant GSTO1 blockers, retest – biochemical, fluorescence polarization, triplicate, counter-screen for RBBP9 inhibitor project, confirmation (AID 2176;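 active means inhibition above the primary screen's cutoff, its mean inhibition plus 3 SD, cut at about 35% in these data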;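 further: loss of polarization as inhibitors block binding of rhodamine sulfonate ester activity probe; 0% = GSTO1 with DMSO and 100% = wells lacking GSTO1 enzyme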); conditions: recombinant GSTO1, probe fluorescence polarization; at 5.96 µM; stronger effect = higher value
[22] = target: Photoreceptor-specific nuclear receptor (Homo sapiens) (UniProt Q9Y5X4); experiment: corepressor-releasing ligands of human NR2E3 – biochemical, TR-FRET, confirmation (AID 2379; in the data active means activation above about 20%); conditions: cell-free NR2E3 corepressor release, 5 h, at 3.98 µM, stronger effect = higher value
[23] = target: Platelet-activating factor acetylhydrolase (Homo sapiens) (UniProt Q13093); experiment: inhibition of plasma PAF acetylhydrolase – biochemical, fluorescence polarization, human, confirmation (AID 463230;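 active means mean inhibition of the triplicate above the hit cutoff set for the earlier primary screen, cut at about 25% in these data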;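 further: 0% = enzyme with DMSO and 100% = wells lacking pPAFAH enzyme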); conditions: recombinant pPAFAH, FP-Rh probe fluorescence polarization; at 3.39 µM; stronger effect = higher value
[24] = target: Protein-arginine deiminase type-4 (Homo sapiens) (UniProt Q9UM07); experiment: protein arginine deiminase 4 blockade, retest – biochemical, fluorescence polarization, confirmation (AID 488796;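 active means mean inhibition across replicates above the hit cutoff set by the earlier primary screen, cut at about 15% in these data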;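 further: inhibitors block active-site labeling by the probe so polarization falls; 0% = PAD4 with probe and DMSO and 100% = probe without PAD4 enzyme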); conditions: recombinant PAD4, RCA probe fluorescence polarization; at 6.36 µM; stronger effect = higher value
[25] = target: Peroxisome proliferator-activated receptor gamma (Homo sapiens) + Nuclear receptor corepressor 2 (Homo sapiens) (UniProt P37231+Q9Y618); experiment: agonists of PPARg-NCOR2 corepressor interaction, counter-screen for NR2E3 agonist project, biochemical, TR-FRET (AID 504787; in the data active means inhibition above about 20%;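 further: 0% = DMSO vehicle and 100% = wells without protein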); conditions: TR-FRET PPARg-NCOR2 coregulator interaction, at 3.98 µM, stronger effect = higher value
[26] = BSA probe fluorescence interference – biochemical, TAMRA-labeled BSA, counter-screen for TCR-CD3 interaction inhibitor project (AID 652035); conditions: TAMRA-labeled BSA probe fluorescence counterscreen; at 9.4 µM; stronger effect = higher value;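 further: 0% = buffer low control and 100% = reference high control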
[27] = test system: T-cell receptor (TCR)-CD3 interaction, human; experiment: blockers of TCR binding to CD3 – biochemical, fluorescence, TAMRA-labeled TCR probe, confirmation (AID 652036; in the data active means inhibition above about 19%); conditions: TAMRA-labeled TCR probe fluorescence binding assay; at 9.4 µM; stronger effect = higher value
[28] = target: Protein phosphatase methylesterase 1 (Homo sapiens) (UniProt Q9Y570); experiment: human PME-1 methylesterase inhibition confirmation – biochemical, fluorescence polarization, FP-Rh probe, triplicate (AID 2171;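 active means inhibition above the hit cutoff set in the earlier primary screen, cut at about 27% in these data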;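 further: 0% = enzyme with DMSO and 100% = wells lacking PME-1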); conditions: recombinant PME-1, FP-Rh probe fluorescence polarization; at 5.9 µM; stronger effect = higher value
[29] = target: (Lyso)-N-acylphosphatidylethanolamine lipase (Mus musculus) (UniProt Q8VD66); experiment: mouse ABHD4 hydrolase blockers, triplicate – biochemical, fluorescence polarization, confirmation (AID 720658;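 active means mean inhibition across replicates above the hit cutoff set in the primary screen, cut at about 30% in these data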;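 further: 0% = wild-type ABHD4 with DMSO and 100% = catalytically dead S159A mutant with DMSO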); conditions: purified mABHD4, FP-Rh probe fluorescence polarization; at 8.92 µM; stronger effect = higher value

Sphingosine 1-phosphate receptor 1 (Homo sapiens), sequence (P21453 whole entry, looked up): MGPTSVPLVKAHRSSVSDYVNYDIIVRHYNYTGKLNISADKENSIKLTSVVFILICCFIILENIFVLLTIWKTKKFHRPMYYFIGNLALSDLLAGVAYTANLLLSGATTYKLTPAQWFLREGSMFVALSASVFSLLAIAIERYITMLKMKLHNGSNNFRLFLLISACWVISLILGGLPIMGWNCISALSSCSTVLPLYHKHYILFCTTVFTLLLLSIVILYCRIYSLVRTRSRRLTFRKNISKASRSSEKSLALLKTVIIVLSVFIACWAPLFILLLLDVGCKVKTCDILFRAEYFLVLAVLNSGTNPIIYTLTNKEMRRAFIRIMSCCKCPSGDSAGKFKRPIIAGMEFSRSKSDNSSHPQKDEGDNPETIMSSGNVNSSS
Sphingosine 1-phosphate receptor 4 (Homo sapiens), sequence (O95977 whole entry, looked up): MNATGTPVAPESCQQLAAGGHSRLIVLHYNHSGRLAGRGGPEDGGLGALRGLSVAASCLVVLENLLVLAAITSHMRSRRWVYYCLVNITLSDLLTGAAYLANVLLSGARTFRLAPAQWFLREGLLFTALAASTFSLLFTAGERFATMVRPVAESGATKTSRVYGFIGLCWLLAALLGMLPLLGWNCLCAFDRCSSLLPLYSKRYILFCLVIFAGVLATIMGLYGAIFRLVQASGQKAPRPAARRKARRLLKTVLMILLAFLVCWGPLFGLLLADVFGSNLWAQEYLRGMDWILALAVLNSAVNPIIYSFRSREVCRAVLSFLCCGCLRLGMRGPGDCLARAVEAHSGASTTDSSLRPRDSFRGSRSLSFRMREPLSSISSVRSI
Neuropeptide Y receptor type 1 (Homo sapiens), sequence (P25929 whole entry, looked up): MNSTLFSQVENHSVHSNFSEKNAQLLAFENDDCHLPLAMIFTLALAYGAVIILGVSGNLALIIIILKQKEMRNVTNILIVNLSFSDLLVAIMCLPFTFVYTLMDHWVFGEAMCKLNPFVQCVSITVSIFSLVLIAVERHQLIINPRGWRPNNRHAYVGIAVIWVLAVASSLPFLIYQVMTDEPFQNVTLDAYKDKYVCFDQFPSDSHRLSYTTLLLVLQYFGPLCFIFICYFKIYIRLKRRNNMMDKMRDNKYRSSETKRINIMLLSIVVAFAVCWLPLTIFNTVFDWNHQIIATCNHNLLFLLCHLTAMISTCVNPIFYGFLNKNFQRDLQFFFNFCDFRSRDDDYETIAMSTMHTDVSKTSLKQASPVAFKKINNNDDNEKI
Neuropeptide Y receptor type 2 (Homo sapiens), sequence (P49146 whole entry, looked up): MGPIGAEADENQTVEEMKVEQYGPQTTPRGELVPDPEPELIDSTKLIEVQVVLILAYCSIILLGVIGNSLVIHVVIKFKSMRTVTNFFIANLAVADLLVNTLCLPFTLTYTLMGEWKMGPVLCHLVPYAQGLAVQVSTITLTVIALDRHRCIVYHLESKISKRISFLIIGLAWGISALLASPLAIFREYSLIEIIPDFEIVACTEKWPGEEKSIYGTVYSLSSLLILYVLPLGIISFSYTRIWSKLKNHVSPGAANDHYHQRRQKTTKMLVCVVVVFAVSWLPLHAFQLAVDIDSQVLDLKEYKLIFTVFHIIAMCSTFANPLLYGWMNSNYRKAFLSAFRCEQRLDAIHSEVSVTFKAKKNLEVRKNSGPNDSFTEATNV
Photoreceptor-specific nuclear receptor (Homo sapiens), sequence (Q9Y5X4 whole entry, looked up): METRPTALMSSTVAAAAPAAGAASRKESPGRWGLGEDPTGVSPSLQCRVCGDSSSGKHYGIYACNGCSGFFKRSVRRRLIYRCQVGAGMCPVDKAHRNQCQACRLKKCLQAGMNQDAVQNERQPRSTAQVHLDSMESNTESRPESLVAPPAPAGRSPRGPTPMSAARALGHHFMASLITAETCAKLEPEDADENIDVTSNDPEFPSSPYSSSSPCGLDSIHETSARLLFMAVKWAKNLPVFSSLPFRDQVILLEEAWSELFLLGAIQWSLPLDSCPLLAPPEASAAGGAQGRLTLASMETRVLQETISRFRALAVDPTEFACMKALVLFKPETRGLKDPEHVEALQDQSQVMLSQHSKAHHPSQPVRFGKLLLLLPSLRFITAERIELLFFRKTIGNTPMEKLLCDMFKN
Bcl-2-like protein 1 (Homo sapiens), sequence (Q07817 whole entry, looked up): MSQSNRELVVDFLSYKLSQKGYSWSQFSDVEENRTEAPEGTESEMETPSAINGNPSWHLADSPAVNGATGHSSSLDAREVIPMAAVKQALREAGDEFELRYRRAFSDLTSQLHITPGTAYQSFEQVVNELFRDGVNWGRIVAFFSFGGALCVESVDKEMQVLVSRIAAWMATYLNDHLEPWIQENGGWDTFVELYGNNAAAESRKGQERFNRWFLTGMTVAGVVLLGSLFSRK
Induced myeloid leukemia cell differentiation protein Mcl-1 (Homo sapiens), sequence (Q07820 whole entry, looked up): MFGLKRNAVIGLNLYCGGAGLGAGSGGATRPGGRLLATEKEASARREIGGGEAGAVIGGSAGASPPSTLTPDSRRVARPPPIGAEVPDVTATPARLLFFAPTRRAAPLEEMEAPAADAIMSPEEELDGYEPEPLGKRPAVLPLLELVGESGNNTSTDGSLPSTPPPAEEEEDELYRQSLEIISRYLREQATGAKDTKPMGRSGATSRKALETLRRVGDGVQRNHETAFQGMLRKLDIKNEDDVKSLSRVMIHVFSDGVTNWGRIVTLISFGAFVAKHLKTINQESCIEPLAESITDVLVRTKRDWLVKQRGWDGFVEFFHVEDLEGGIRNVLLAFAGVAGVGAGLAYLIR
Nuclear receptor coactivator 2 (Homo sapiens), sequence (Q15596 whole entry, looked up, the tested form may be a part): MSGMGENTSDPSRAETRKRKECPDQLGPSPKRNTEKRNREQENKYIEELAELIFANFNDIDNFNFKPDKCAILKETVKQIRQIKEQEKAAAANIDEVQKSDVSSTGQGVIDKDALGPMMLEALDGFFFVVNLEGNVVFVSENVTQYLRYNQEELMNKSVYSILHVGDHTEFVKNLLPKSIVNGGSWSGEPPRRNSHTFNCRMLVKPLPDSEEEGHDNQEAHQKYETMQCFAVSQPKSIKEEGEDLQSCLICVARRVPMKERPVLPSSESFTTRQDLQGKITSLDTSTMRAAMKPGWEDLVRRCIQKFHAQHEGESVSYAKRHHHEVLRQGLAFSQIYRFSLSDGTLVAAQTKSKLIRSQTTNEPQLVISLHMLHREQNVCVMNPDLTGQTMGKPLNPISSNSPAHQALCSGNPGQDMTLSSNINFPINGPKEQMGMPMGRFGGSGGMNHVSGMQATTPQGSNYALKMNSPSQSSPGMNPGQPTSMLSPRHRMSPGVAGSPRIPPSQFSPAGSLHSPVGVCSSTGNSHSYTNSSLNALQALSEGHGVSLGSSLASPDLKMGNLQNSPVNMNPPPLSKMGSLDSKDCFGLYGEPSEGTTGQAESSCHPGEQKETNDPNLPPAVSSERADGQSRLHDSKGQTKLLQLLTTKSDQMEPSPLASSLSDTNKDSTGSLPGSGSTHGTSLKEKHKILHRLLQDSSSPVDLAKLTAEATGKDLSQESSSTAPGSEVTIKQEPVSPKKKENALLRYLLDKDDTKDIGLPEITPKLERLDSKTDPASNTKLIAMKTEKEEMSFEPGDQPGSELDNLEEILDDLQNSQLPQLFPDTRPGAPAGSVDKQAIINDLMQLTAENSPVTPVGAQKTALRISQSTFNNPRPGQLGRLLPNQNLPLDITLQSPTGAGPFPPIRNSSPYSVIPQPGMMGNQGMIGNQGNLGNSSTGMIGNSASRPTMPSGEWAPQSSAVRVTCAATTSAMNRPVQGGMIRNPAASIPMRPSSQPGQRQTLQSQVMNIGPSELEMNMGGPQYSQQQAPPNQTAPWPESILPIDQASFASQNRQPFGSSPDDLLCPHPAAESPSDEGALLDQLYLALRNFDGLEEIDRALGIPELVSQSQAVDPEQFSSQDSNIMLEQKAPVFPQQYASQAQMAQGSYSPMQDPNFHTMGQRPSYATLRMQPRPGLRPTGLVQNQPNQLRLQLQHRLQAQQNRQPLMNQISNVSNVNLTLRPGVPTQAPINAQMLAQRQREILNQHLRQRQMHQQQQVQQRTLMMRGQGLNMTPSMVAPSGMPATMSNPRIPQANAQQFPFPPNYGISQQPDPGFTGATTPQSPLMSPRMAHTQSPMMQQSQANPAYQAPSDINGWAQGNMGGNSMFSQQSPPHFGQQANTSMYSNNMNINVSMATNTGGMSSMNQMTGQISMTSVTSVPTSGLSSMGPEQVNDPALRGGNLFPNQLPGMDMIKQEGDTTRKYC
Platelet-activating factor acetylhydrolase (Homo sapiens), sequence (Q13093 whole entry, looked up): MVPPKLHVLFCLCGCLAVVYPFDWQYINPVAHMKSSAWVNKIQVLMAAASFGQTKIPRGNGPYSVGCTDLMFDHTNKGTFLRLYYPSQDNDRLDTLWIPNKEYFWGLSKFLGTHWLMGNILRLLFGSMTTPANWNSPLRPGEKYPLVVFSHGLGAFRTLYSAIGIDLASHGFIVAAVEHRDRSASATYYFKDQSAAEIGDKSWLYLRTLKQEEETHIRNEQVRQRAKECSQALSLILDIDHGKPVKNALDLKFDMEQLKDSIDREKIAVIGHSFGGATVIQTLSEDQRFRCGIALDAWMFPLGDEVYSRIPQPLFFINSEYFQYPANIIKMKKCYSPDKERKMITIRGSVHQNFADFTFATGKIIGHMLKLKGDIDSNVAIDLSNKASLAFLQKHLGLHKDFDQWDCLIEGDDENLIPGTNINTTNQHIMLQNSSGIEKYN
Receptor-interacting serine/threonine-protein kinase 2 (Homo sapiens), sequence (O43353 whole entry, looked up): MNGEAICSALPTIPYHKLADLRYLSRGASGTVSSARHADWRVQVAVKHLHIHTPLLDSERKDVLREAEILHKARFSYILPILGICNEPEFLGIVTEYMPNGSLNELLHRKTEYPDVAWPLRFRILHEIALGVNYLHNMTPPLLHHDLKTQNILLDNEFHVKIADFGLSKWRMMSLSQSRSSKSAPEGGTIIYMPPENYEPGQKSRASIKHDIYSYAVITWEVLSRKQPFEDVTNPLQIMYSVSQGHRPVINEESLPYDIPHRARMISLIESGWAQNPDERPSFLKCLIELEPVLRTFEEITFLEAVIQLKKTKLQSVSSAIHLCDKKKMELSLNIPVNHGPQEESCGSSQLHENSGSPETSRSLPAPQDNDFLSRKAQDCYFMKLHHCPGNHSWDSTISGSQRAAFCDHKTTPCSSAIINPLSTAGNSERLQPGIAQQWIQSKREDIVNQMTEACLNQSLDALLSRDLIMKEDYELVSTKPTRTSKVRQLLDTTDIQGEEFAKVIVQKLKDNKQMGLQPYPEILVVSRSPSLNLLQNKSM

Q: Which inhibition [1] does the source give for `CN(CCO)c1ccc(/C=N/Nc2nncc3ccccc23)cc1` here?
A: 91.2% (active)

Q: And the inhibition [2]?
A: -0.69%

Q: For `COc1ccc(Nc2cc(C)nc(-n3nc(C)cc3C)n2)cc1`, which inhibition [1] is on record?
A: 78.8% (active)

Q: What about the inhibition [2] of the same compound?
A: 60.9% (active)

Q: With `O=C(Nc1sc2c(c1-c1nc3ccccc3[nH]1)CCCC2)C1CC1` as the compound, how does the activation [3] read?
A: 19.1%

Q: And the activation [4]?
A: 30.4%

Q: What about the activation [5] of the same compound?
A: 27.3% (active)

Q: And the inhibition [6]?
A: 19.9%

Q: What about the activation [7] of the same compound?
A: 24.5% (active)

Q: Which inhibition [8] does the source give for `O=C1C=C(c2ccc(Cl)cc2)C(=O)N1Nc1ccccc1` here?
A: 119% (active)

Q: And the inhibition [9]?
A: 63% (active)

Q: And the inhibition [10]?
A: 90.3% (active)

Q: What about the inhibition [11] of the same compound?
A: 14.8% (active)

Q: What does the source list for `CC(C)c1ccc(N2CCN(C(=O)c3ccccc3NC(=O)/C=C(\C(=O)O)c3ccccc3)CC2)cc1`?
A: inhibition [8]: 102% (active); inhibition [9]: 62.4% (active)

Q: Which activation [3] does the source give for `COc1cc(NC(=O)c2ccccc2NS(=O)(=O)c2ccc(Cl)s2)cc(OC)c1` here?
A: 0.49%

Q: And the activation [4]?
A: -30.1%

Q: And the activation [5]?
A: -29%

Q: And the inhibition [6]?
A: -9.95%

Q: And the activation [7]?
A: -3.82%

Q: What about the inhibition [12] of the same compound?
A: 99.6% (active)

Q: What about the inhibition [13] of the same compound?
A: 90.3% (active)

Q: With `Cc1cc2oc(C(=O)Nc3c(C)n(C)n(-c4ccccc4)c3=O)c(C)c2cc1Cl` as the compound, how does the inhibition [8] read?
A: 63.1% (active)

Q: What about the inhibition [9] of the same compound?
A: 19.1%

Q: Which results are given for `Cc1ccc(-c2cn3cc(C)ccc3n2)cc1`?
A: inhibition [1]: 85% (active); inhibition [2]: 8.78%; inhibition [14]: 45.9% (active); inhibition [15]: 69.2% (active); inhibition [16]: 20.1% (active); inhibition [17]: 43.9% (active)

Q: With `COCCNC(=O)Nc1ccc2nc(-c3ccco3)c(-c3ccco3)nc2c1` as the compound, how does the inhibition [18] read?
A: 17.4%

Q: And the inhibition [19]?
A: 104% (active)

Q: And the inhibition [20]?
A: 136% (active)

Q: What about the inhibition [21] of the same compound?
A: 64.7% (active)

Q: What about the activation (reported as inhibition) [22] of the same compound?
A: -0.99%

Q: And the inhibition [23]?
A: 33.1% (active)

Q: And the inhibition [24]?
A: 1.02%

Q: And the inhibition [25]?
A: -6.1%

Q: What about the inhibition [26] of the same compound?
A: -14.8%

Q: What about the inhibition [27] of the same compound?
A: 41.6% (active)

Q: Which inhibition [18] does the source give for `COCCOC(=O)c1sc(=S)n(CCOC)c1N` here?
A: 19.6% (active)

Q: And the inhibition [19]?
A: 85.4% (active)

Q: What about the inhibition [20] of the same compound?
A: 131% (active)

Q: What about the inhibition [28] of the same compound?
A: 21.3%

Q: And the inhibition [26]?
A: 42.3% (active)

Q: And the inhibition [27]?
A: 33.1% (active)

Q: What about the inhibition [29] of the same compound?
A: 47.4% (active)
